What follows are sequences tested on RXRa homodimer (NR concentration 180 nM) (assay: PBM binding z-score (relative to random genomic background probes); higher = stronger binding; sequences stand for … in GC…GCGATTGACAGCGTAGAATGAAGG).
How it was run: (§1)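 On custom Agilent 4×180K arrays, double-stranded probes with 34-nt variable regions carried direct-repeat seeds, single-nucleotide variants, half-site ablations or random human genomic background. Ligand-free nuclear receptor dimers were applied for 1 h, and binding was read with antibodies against each partner (one per run). Binding z-scores come from regression-normalized fluorescence, with the random background probes as reference.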
In the case of CCTGCTAGGTCATGGTCGGCTAATCTACAGTATG, the PBM binding z-score is reported as 2.82.
TCATATAGGTAAAAGGTGAAAGCCGGTGTGGTAA was tested, and the PBM binding z-score was 2.92.
CCTATTAGTTGACCATAAGCGCAACCGAAGCTCG was tested, and the PBM binding z-score was 0.371.
Work on TCGAGTAGGTCACCAATGGGGCATTCAGCTTTCT yielded a PBM binding z-score of 3.44.
For CCTAGTTGGTCAGGAGGTCACACAACGGATATGA, the PBM binding z-score was 4.82.
With ATATGTAGGTTACATCCGGGTCATTCCGGCTATG the PBM binding z-score was 2.92.
With TCTTGTAGATCAACAGGACGTTAAGAAAGATCGA the PBM binding z-score was 0.45.
Sequence ACTAGCAGGCCAAGGGTCACACAAGATTAGTCCG has a PBM binding z-score of 4.68.
CCCGACAGGTGAGAAGGTAACTCAGCCTCGATTA showed a PBM binding z-score of 0.298.
For ATCTCTAGGTAAAAGTTCAGGGAATCCCGAGGAT, the PBM binding z-score was 2.15.
Sequence CCGACAGGGGCAGAAAGGTTACCATACCATCCGG has a PBM binding z-score of 1.99.
In the case of TGAATGAGGTAAAAGATCAGGGAACGTGGCGTCG, the PBM binding z-score is reported as 0.851.
In the case of CGAACTAGGTCATTGACAGGACAGTGCATAGTAA, the PBM binding z-score is reported as 2.43.
In the case of CCGACTGTGGCAGAAAGGTTACCATACCATCCGG, the PBM binding z-score is reported as 1.47.
TTACCAAGGTGAGCTGAGGTCTTTGATCCAACTC showed a PBM binding z-score of 0.322.
For TCTGCTAGGTCATTTGGTCAGCTAACGAGCTGCC, the PBM binding z-score was 2.34.
GGAACGAGGGCATAGTTGATAGCATCTGTCGACG showed a PBM binding z-score of 1.02.
Sequence ACTCGCAGGCCAAGTTTGGGTCACTCAAACAAAG has a PBM binding z-score of 0.756.
CTCGAAAGGTCGTGCTCGGGTGAGTATACCAAAC was tested, and the PBM binding z-score was 4.73.
ATCTCTAGGTAACCAACTTCAGTGAATGCCGAAC gave a PBM binding z-score of 0.158.
CCTACTGGGCCACGAAAGGACATTGATTCAGTGA was tested, and the PBM binding z-score was -0.0708.
In the case of TCTTGTAGATCAGCAGGTTAAGACAGCTGGCCAA, the PBM binding z-score is reported as 0.431.
Work on CGTCCAAGGTCAAGGCTAGGTCAGTGAAAGCATT yielded a PBM binding z-score of 6.77.
Work on ATCTCTAGGTAAAGTTCGGTGAAAGATCGATAGA yielded a PBM binding z-score of 0.31.
GCTGCTAGGTCAGGTTGGACAGCTAACGGGTACG showed a PBM binding z-score of 1.06.
For CAGACTAGGTCACGAAAGGTCAAAGTCGAATGAC, the PBM binding z-score was 8.34.
ACTATTGGTTGAGACGAGGGCAACCGATAGGTTG was tested, and the PBM binding z-score was 0.596.
Work on GCTGCTAGGTCAGGTTGCTCAGCTAACGGGTACG yielded a PBM binding z-score of 0.855.
Work on AGAATGAGGTTATACGTAGATTAGGGAAGAAAGT yielded a PBM binding z-score of 2.3.
TCGAGTATGTTACCAATGGGGCATTCAGCTTTCT was tested, and the PBM binding z-score was -0.0794.
In the case of ATATGTAGGTTATCGGGTAATTCAGTTTGCGCAT, the PBM binding z-score is reported as 1.05.
For CCAACTGGGCCATTCAGAGGTCATTGATCATATG, the PBM binding z-score was 3.98.
AGTCAAAGTTCACTAGGTAACGAAAGATTCAGCT showed a PBM binding z-score of 3.92.
Sequence ATATGTAGGTTACACCCGGGTCATTCAGGCTATG has a PBM binding z-score of 3.23.
In the case of TCGCCTAGGTCAGATCGGGCCAGTATACGCTATA, the PBM binding z-score is reported as 1.38.
ACTAGATGGTCAGCTGAGGTCACACACAATTCGG showed a PBM binding z-score of 4.78.
Sequence CATACAGAGTCAGCTAGGCCAGAGTAGGGACGGC has a PBM binding z-score of -0.193.
Work on GCAACTGGGGCATCAGCAGGTTACCATAACTTAA yielded a PBM binding z-score of 0.318.
GTACCAACGTGAATAGGTCGTTGATGAGTAGGCG showed a PBM binding z-score of 0.489.

What follows are sequences tested on THRa:RXRa (NR concentration 90 nM, RXRa partner concentration 90 nM) in the same assay as above.
How it was run: as §1
In the case of CCTGCTAGGTCATGGTCGGCTAATCTACAGTATG, the PBM binding z-score is reported as 3.01.
Work on TCATATAGGTAAAAGGTGAAAGCCGGTGTGGTAA yielded a PBM binding z-score of 1.56.
With CCTATTAGTTGACCATAAGCGCAACCGAAGCTCG the PBM binding z-score was 0.364.
In the case of TCGAGTAGGTCACCAATGGGGCATTCAGCTTTCT, the PBM binding z-score is reported as 2.42.
In the case of CCTAGTTGGTCAGGAGGTCACACAACGGATATGA, the PBM binding z-score is reported as 3.56.
ATATGTAGGTTACATCCGGGTCATTCCGGCTATG gave a PBM binding z-score of 3.61.
Sequence TCTTGTAGATCAACAGGACGTTAAGAAAGATCGA has a PBM binding z-score of 0.0444.
With ACTAGCAGGCCAAGGGTCACACAAGATTAGTCCG the PBM binding z-score was 3.16.
CCCGACAGGTGAGAAGGTAACTCAGCCTCGATTA was tested, and the PBM binding z-score was 0.229.
For ATCTCTAGGTAAAAGTTCAGGGAATCCCGAGGAT, the PBM binding z-score was 1.54.
CCGACAGGGGCAGAAAGGTTACCATACCATCCGG was tested, and the PBM binding z-score was 1.14.
Sequence TGAATGAGGTAAAAGATCAGGGAACGTGGCGTCG has a PBM binding z-score of 1.3.
CGAACTAGGTCATTGACAGGACAGTGCATAGTAA gave a PBM binding z-score of 2.85.
In the case of CCGACTGTGGCAGAAAGGTTACCATACCATCCGG, the PBM binding z-score is reported as 0.958.
In the case of TTACCAAGGTGAGCTGAGGTCTTTGATCCAACTC, the PBM binding z-score is reported as 4.17.
Work on TCTGCTAGGTCATTTGGTCAGCTAACGAGCTGCC yielded a PBM binding z-score of 2.42.
For GGAACGAGGGCATAGTTGATAGCATCTGTCGACG, the PBM binding z-score was 0.72.
ACTCGCAGGCCAAGTTTGGGTCACTCAAACAAAG was tested, and the PBM binding z-score was 2.72.
With CTCGAAAGGTCGTGCTCGGGTGAGTATACCAAAC the PBM binding z-score was 3.75.
ATCTCTAGGTAACCAACTTCAGTGAATGCCGAAC showed a PBM binding z-score of 0.65.
With CCTACTGGGCCACGAAAGGACATTGATTCAGTGA the PBM binding z-score was 1.94.
In the case of TCTTGTAGATCAGCAGGTTAAGACAGCTGGCCAA, the PBM binding z-score is reported as 0.272.
CGTCCAAGGTCAAGGCTAGGTCAGTGAAAGCATT showed a PBM binding z-score of 4.49.
In the case of ATCTCTAGGTAAAGTTCGGTGAAAGATCGATAGA, the PBM binding z-score is reported as 1.1.
GCTGCTAGGTCAGGTTGGACAGCTAACGGGTACG gave a PBM binding z-score of 1.69.
For CAGACTAGGTCACGAAAGGTCAAAGTCGAATGAC, the PBM binding z-score was 4.96.
Work on ACTATTGGTTGAGACGAGGGCAACCGATAGGTTG yielded a PBM binding z-score of 2.69.
GCTGCTAGGTCAGGTTGCTCAGCTAACGGGTACG was tested, and the PBM binding z-score was 1.49.
Work on AGAATGAGGTTATACGTAGATTAGGGAAGAAAGT yielded a PBM binding z-score of 2.27.
For TCGAGTATGTTACCAATGGGGCATTCAGCTTTCT, the PBM binding z-score was -0.318.
With ATATGTAGGTTATCGGGTAATTCAGTTTGCGCAT the PBM binding z-score was 1.29.
Sequence CCAACTGGGCCATTCAGAGGTCATTGATCATATG has a PBM binding z-score of 3.12.
Sequence AGTCAAAGTTCACTAGGTAACGAAAGATTCAGCT has a PBM binding z-score of 1.85.
ATATGTAGGTTACACCCGGGTCATTCAGGCTATG was tested, and the PBM binding z-score was 3.77.
TCGCCTAGGTCAGATCGGGCCAGTATACGCTATA gave a PBM binding z-score of 3.98.
In the case of ACTAGATGGTCAGCTGAGGTCACACACAATTCGG, the PBM binding z-score is reported as 5.09.
For CATACAGAGTCAGCTAGGCCAGAGTAGGGACGGC, the PBM binding z-score was -0.152.
Sequence GCAACTGGGGCATCAGCAGGTTACCATAACTTAA has a PBM binding z-score of 1.04.
Work on GTACCAACGTGAATAGGTCGTTGATGAGTAGGCG yielded a PBM binding z-score of -0.22.
